# In the supplement of paper PMC8728848:
# This excerpt belongs to a sample that is enriched for the strongest signals.
# How the values were obtained:
# Assay in all cases: glycan array binding signal (z-score within array); higher = stronger binding
# Conditions in all cases: glycan notation: IUPAC condensed, linker removed
# [1] = target: Fuc(a1-2)Gal(b1-4)GlcNAc(b1-3)Gal(b1-4)GlcNAc(b1-2)Man(a1-3)[Fuc(a1-2)Gal(b1-4)GlcNAc(b1-3)Gal(b1-4)GlcNAc(b1-2)Man(a1-6)]Man(b1-4)GlcNAc(b1-4)GlcNAc
# Procedure, shortened: (§1)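 The binding signal is a Z-score computed within each array. Data were drawn from 3228 arrays in the Consortium for Functional Glycomics database, restricted to those with a known protein sequence. Scores were averaged over arrays of the same protein sequence at different concentrations or buffers, and over linkers, and negative values can be taken as non-binding.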
# [2] = target: Fuc(a1-2)Gal3S(b1-4)GlcNAc
# Procedure, shortened: as §1
# [3] = target: Fuc(a1-2)[Gal(a1-3)]Gal(b1-3)GlcNAc(b1-6)GalNAc
# Procedure, shortened: as §1
# [4] = target: Fuc(a1-2)[GalNAc(a1-3)]Gal(b1-3)GlcNAc(b1-3)GalNAc
# Procedure, shortened: as §1
# [5] = target: Fuc(a1-2)[GalNAc(a1-3)]Gal(b1-4)GlcNAc(b1-2)Man(a1-3)[Fuc(a1-2)[GalNAc(a1-3)]Gal(b1-4)GlcNAc(b1-2)Man(a1-6)]Man(b1-4)GlcNAc(b1-4)GlcNAc
# Procedure, shortened: as §1
# [6] = target: Fuc(a1-2)[GalNAc(a1-3)]Gal(b1-4)GlcNAc(b1-3)GalNAc
# Procedure, shortened: as §1
# [7] = target: Fuc(a1-3)[Gal(b1-4)]Glc6S
# Procedure, shortened: as §1
# [8] = target: Fuc(a1-3)[Gal(b1-4)]GlcNAc(b1-2)Man
# Procedure, shortened: as §1
# [9] = target: Fuc(a1-3)[Gal(b1-4)]GlcNAc(b1-6)GalNAc
# Procedure, shortened: as §1
# [10] = target: Gal(a1-4)Gal(b1-4)GlcNAc(b1-2)Man(a1-3)[Gal(a1-4)Gal(b1-4)GlcNAc(b1-2)Man(a1-6)]Man(b1-4)GlcNAc(b1-4)GlcNAc
# Procedure, shortened: as §1
# [11] = target: Gal(a1-4)Gal(b1-4)GlcNAc(b1-3)Gal(b1-4)Glc
# Procedure, shortened: as §1
# [12] = target: Gal(b1-3)GalNAc
# Procedure, shortened: as §1
# [13] = target: Gal(b1-3)GalNAc(b1-4)Gal(b1-4)Glc
# Procedure, shortened: as §1
# [14] = target: Gal(b1-3)GlcNAc(b1-3)Gal(b1-3)GlcNAc
# Procedure, shortened: as §1
# [15] = target: Gal(b1-3)[Fuc(a1-4)]GlcNAc
# Procedure, shortened: as §1
# [16] = target: Gal(b1-4)GlcNAc(b1-2)Man(a1-3)[Gal(b1-4)GlcNAc(b1-2)Man(a1-6)][GlcNAc(b1-4)]Man(b1-4)GlcNAc(b1-4)[Fuc(a1-6)]GlcNAc
# Procedure, shortened: as §1
# [17] = target: Gal(b1-4)GlcNAc(b1-2)[Gal(b1-4)GlcNAc(b1-4)]Man(a1-3)[Gal(b1-4)GlcNAc(b1-2)Man(a1-6)]Man(b1-4)GlcNAc(b1-4)GlcNAc
# Procedure, shortened: as §1
# [18] = target: Gal(b1-4)GlcNAc(b1-2)[Gal(b1-4)GlcNAc(b1-6)]Man(a1-6)[GlcNAc(b1-4)][Gal(b1-4)GlcNAc(b1-2)[Gal(b1-4)GlcNAc(b1-4)]Man(a1-3)]Man(b1-4)GlcNAc(b1-4)[Fuc(a1-6)]GlcNAc
# Procedure, shortened: as §1
# [19] = target: Gal(b1-4)GlcNAc(b1-3)Gal(b1-4)GlcNAc(b1-3)Gal(b1-4)GlcNAc(b1-3)Gal(b1-4)GlcNAc(b1-3)Gal(b1-4)GlcNAc(b1-2)Man(a1-3)[Gal(b1-4)GlcNAc(b1-3)Gal(b1-4)GlcNAc(b1-3)Gal(b1-4)GlcNAc(b1-3)Gal(b1-4)GlcNAc(b1-3)Gal(b1-4)GlcNAc(b1-2)Man(a1-6)]Man(b1-4)GlcNAc(b1-4)GlcNAc
# Procedure, shortened: as §1
# [20] = target: Gal(b1-6)Gal
# Procedure, shortened: as §1
# [21] = target: Gal3S(b1-3)GlcNAc
# Procedure, shortened: as §1
# [22] = target: Gal3S(b1-4)[Fuc(a1-3)]GlcNAc6S
# Procedure, shortened: as §1
# [23] = target: Gal6S(b1-4)Glc6S
# Procedure, shortened: as §1
# [24] = target: Gal6S(b1-4)GlcNAc
# Procedure, shortened: as §1
# [25] = target: GlcNAc(b1-2)Man(a1-3)[GlcNAc(b1-4)][GlcNAc(b1-2)Man(a1-6)]Man(b1-4)GlcNAc(b1-4)[Fuc(a1-6)]GlcNAc
# Procedure, shortened: as §1
# [26] = target: GlcNAc(b1-3)Gal(b1-4)GlcNAc(b1-3)Gal(b1-4)GlcNAc(b1-3)Gal(b1-4)GlcNAc(b1-2)[GlcNAc(b1-3)Gal(b1-4)GlcNAc(b1-3)Gal(b1-4)GlcNAc(b1-3)Gal(b1-4)GlcNAc(b1-6)]Man(a1-6)[GlcNAc(b1-3)Gal(b1-4)GlcNAc(b1-3)Gal(b1-4)GlcNAc(b1-3)Gal(b1-4)GlcNAc(b1-2)Man(a1-3)]Man(b1-4)GlcNAc(b1-4)[Fuc(a1-6)]GlcNAc
# Procedure, shortened: as §1
# [27] = target: GlcNAc(b1-3)Gal(b1-4)GlcNAc(b1-3)Gal(b1-4)GlcNAc(b1-3)Gal(b1-4)GlcNAc(b1-3)Gal(b1-4)GlcNAc(b1-2)Man(a1-3)[GlcNAc(b1-3)Gal(b1-4)GlcNAc(b1-3)Gal(b1-4)GlcNAc(b1-3)Gal(b1-4)GlcNAc(b1-3)Gal(b1-4)GlcNAc(b1-2)Man(a1-6)]Man(b1-4)GlcNAc(b1-4)GlcNAc
# Procedure, shortened: as §1
# [28] = target: GlcNAc(b1-3)Gal(b1-4)GlcNAc(b1-3)Gal(b1-4)GlcNAc(b1-3)Gal(b1-4)GlcNAc(b1-3)Gal(b1-4)GlcNAc(b1-2)[GlcNAc(b1-3)Gal(b1-4)GlcNAc(b1-3)Gal(b1-4)GlcNAc(b1-3)Gal(b1-4)GlcNAc(b1-3)Gal(b1-4)GlcNAc(b1-6)]Man(a1-6)[GlcNAc(b1-3)Gal(b1-4)GlcNAc(b1-3)Gal(b1-4)GlcNAc(b1-3)Gal(b1-4)GlcNAc(b1-3)Gal(b1-4)GlcNAc(b1-2)Man(a1-3)]Man(b1-4)GlcNAc(b1-4)[Fuc(a1-6)]GlcNAc
# Procedure, shortened: as §1
# [29] = target: Man(a1-2)Man(a1-2)Man(a1-6)[Man(a1-3)]Man
# Procedure, shortened: as §1
# [30] = target: Man(a1-2)Man(a1-6)[Man(a1-3)]Man(a1-6)[Man(a1-2)Man(a1-2)Man(a1-3)]Man(b1-4)GlcNAc(b1-4)GlcNAc
# Procedure, shortened: as §1
# [31] = target: Man(a1-3)[Man(a1-6)]Man(a1-6)[Man(a1-3)]Man
# Procedure, shortened: as §1
# [32] = target: Man(a1-6)Man
# Procedure, shortened: as §1
# [33] = target: Neu5Ac(a2-3)Gal(b1-4)GlcNAc(b1-3)Gal(b1-4)GlcNAc(b1-3)GalNAc
# Procedure, shortened: as §1
# [34] = target: Neu5Ac(a2-3)Gal(b1-4)GlcNAc(b1-3)Gal(b1-4)GlcNAc(b1-6)[Gal(b1-3)]GalNAc
# Procedure, shortened: as §1
# [35] = target: Neu5Ac(a2-3)Gal(b1-4)[Fuc(a1-3)]GlcNAc
# Procedure, shortened: as §1
# [36] = target: Neu5Ac(a2-3)Gal6S(b1-4)[Fuc(a1-3)]GlcNAc
# Procedure, shortened: as §1
# [37] = target: Neu5Ac(a2-6)Gal(b1-4)GlcNAc(b1-2)Man(a1-3)Man(b1-4)GlcNAc(b1-4)GlcNAc
# Procedure, shortened: as §1
# [38] = target: Neu5Ac(a2-6)Gal(b1-4)GlcNAc(b1-3)Gal(b1-4)GlcNAc(b1-6)[Gal(b1-3)]GalNAc
# Procedure, shortened: as §1
# [39] = target: Neu5Ac(a2-8)Neu5Ac(a2-3)[GalNAc(b1-4)]Gal(b1-4)Glc
# Procedure, shortened: as §1
# [40] = target: Neu5Ac(a2-8)Neu5Ac(a2-8)Neu5Ac(a2-3)Gal(b1-4)Glc
# Procedure, shortened: as §1
# [41] = target: Neu5Ac(b2-6)Gal(b1-4)GlcNAc
# Procedure, shortened: as §1
# [42] = target: Neu5Gc(a2-8)Neu5Gc(a2-3)Gal(b1-4)GlcNAc
# Procedure, shortened: as §1
binder,measurement,setting,value
Pwp3 (Candida glabrata) (protein) MGSSHHHHHHSSGLVPRGSHMASKNPVDFTTVCQFPDNFSKKPGFLATTARLGLWITGNSYKELLNYPGTFTLTTQQASTTTPNIQLRGTDLFTTIYGLTVYPLYLLVELQGYFVPTQSGMYTFSLTGSDDAAIIFIGNPSTFPCDAFKTWPQATANDITVTDSINPSRTLYMVKGVAYPLRIAYYNGLGNGVLNAAFTDPSGTKRTDWNGYIWQYDQCSTCTYK,glycan array binding signal (z-score),[1],-0.363
same,glycan array binding signal (z-score),[2],-0.232
same,glycan array binding signal (z-score),[3],4.02
same,glycan array binding signal (z-score),[4],-0.434
same,glycan array binding signal (z-score),[5],3.9
same,glycan array binding signal (z-score),[6],3.75
same,glycan array binding signal (z-score),[7],5.3
same,glycan array binding signal (z-score),[8],-0.319
same,glycan array binding signal (z-score),[9],-0.516
same,glycan array binding signal (z-score),[10],-0.343
same,glycan array binding signal (z-score),[11],-0.304
same,glycan array binding signal (z-score),[12],-0.038
same,glycan array binding signal (z-score),[13],4.7
same,glycan array binding signal (z-score),[14],0.247
same,glycan array binding signal (z-score),[15],-0.246
same,glycan array binding signal (z-score),[16],-0.02
same,glycan array binding signal (z-score),[17],-1.19
same,glycan array binding signal (z-score),[18],-0.123
same,glycan array binding signal (z-score),[19],3.73
same,glycan array binding signal (z-score),[20],-0.446
same,glycan array binding signal (z-score),[21],-0.36
same,glycan array binding signal (z-score),[22],-0.535
same,glycan array binding signal (z-score),[23],6.29
same,glycan array binding signal (z-score),[24],0.319
same,glycan array binding signal (z-score),[25],-0.195
same,glycan array binding signal (z-score),[26],1.66
same,glycan array binding signal (z-score),[27],-0.439
same,glycan array binding signal (z-score),[28],4.05
same,glycan array binding signal (z-score),[29],-0.335
same,glycan array binding signal (z-score),[30],-0.066
same,glycan array binding signal (z-score),[31],4.4
same,glycan array binding signal (z-score),[32],-0.259
same,glycan array binding signal (z-score),[33],-0.424
same,glycan array binding signal (z-score),[34],2.29
same,glycan array binding signal (z-score),[35],0.139
same,glycan array binding signal (z-score),[36],-0.332
same,glycan array binding signal (z-score),[37],-0.617
same,glycan array binding signal (z-score),[38],0.018
same,glycan array binding signal (z-score),[39],4.12
same,glycan array binding signal (z-score),[40],-1.21
same,glycan array binding signal (z-score),[41],0.194
same,glycan array binding signal (z-score),[42],0.001
